# According to PubChem BioAssay (NCI):
# Compounds without any hit were thinned out: in the full panel of roughly 83,000, 20% have a hit.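 Values shown are percent growth following 48 h exposure of cells in 96-well plates to a single concentration of compound; below 10 was considered active.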 Unmarked numbers belong to inactive results. Calls of active or inactive are those of the source.
# System: SF-295 CNS
# Assay: NCI-60 one-dose screen, 48 h (100 = growth as untreated, 0 = no growth, -100 = all killed)
# Conditions: 10 µM unless noted
row,SMILES,growth
1,O=C1Nc2ccc(Br)cc2/C1=N/c1nc(-c2ccccc2)cs1,102%
2,CS(=O)(=O)c1ccc(C(=O)N/N=C/c2ccccc2Cl)cc1,103%
3,Cc1ccc(Nc2cccc3ccccc23)cc1,112%
4,CCCCc1nc(Cl)c(C2CC(c3ccc(S(N)(=O)=O)cc3)=NN2c2ccc(C#N)cc2)[nH]1 (configuration not stated),97.9%
5,O/N=C1\c2ccccc2-c2ccc(Br)cc21,99.2%
6,CCN(CC)CCCC(C)Nc1c(-c2ccccc2)cnc2cc(Cl)ccc12 (configuration not stated),86.5%
7,OC(COCc1ccccc1)COCc1ccccc1,108%
8,O=C(CC(=O)c1cccc(Cl)c1)c1cccc(Cl)c1,26.8%
9,O=C1CCCN1C1CCN2CCCc3cccc1c32 (configuration not stated),110%
10,CC(C)(C)[Si](C)(C)OC1[C@@H](CNC(N)=O)O[C@@H](n2cnc3c(NC(=O)Nc4ccccc4)ncnc32)[C@H]1O[Si](C)(C)C(C)(C)C (some centres not stated),64.7%
11,NC(CCC(=O)NC(CS)C(=O)NCC(=O)O)C(=O)O (configuration not stated),104%
12,C/C(=N\NC(=O)CSc1nc2ccccc2c(=O)n1CCc1ccc(S(N)(=O)=O)cc1)c1ccc(Br)cc1,89.9%
13,CC(C)CCSc1nc(Nc2ccccc2)c(C#N)c(-c2ccc(F)cc2)n1,34.5%
14,CCOC(=O)C1OC2(CCCC2)OC1C(=O)OCC (configuration not stated),126%
15,CS(=O)(=O)c1ccc(C(=O)N/N=C/c2ccccc2O)cc1,38%
16,O=C(NCCN1CCCC1)n1cc(-c2ccncc2)c(-c2cc(O)cc(Cl)c2)n1,125%
17,C[C@@H]1N=C(c2ccc3ccccc3c2)Nc2nc3ccccn3c2C1=O,14.9%
18,CNCCCn1c2c(c3ccc(Cl)cc3c1=O)C(=O)c1cc(OC)cnc1-2,14.6%
19,CC(=O)Oc1ccccc1C(=O)Nc1ncc([N+](=O)[O-])s1,9.28% (active)
20,O=C1/C(=C/c2ccccc2)SC(=Nc2ccccc2)N1Nc1ccccc1,16.2%
21,Oc1c(C(Nc2cccc3ccccc23)c2ccccc2)ccc2cccnc12 (configuration not stated),7.99% (active)
22,COc1ccc(CC2c3cc(OC)c(OC)cc3CC[N+]2(C)CCC(=O)OCCCCCOC(=O)CC[N+]2(C)CCc3cc(OC)c(OC)cc3C2Cc2ccc(OC)c(OC)c2)cc1OC (configuration not stated),93.5%
23,CCn1c(Cc2ccccc2Nc2c(Cl)cccc2Cl)nnc1SCC(=O)Nc1ccccc1C(F)(F)F,90.6%

# System: SF-539 CNS
# Assay: as above
# Conditions: 10 µM unless noted
row,SMILES,growth
1,COc1ccc(N=C2CSc3nnc(-c4cc(F)c(Cl)cc4Cl)n3N2)cc1,-67.3% (active)
2,Nc1c(C(=O)Nc2cccc(Cl)c2)sc2nc3c(cc12)C(=O)CCC3,27.3%
3,COc1ccc(CNc2c3ccccc3nc3ccc(OC)cc23)cc1,8.46% (active)
4,CCOC(=O)c1cc(C(=O)OCC)c(C)nc1C,103%
5,NC(=O)N/N=C\c1ccc([N+](=O)[O-])o1,102%
6,Cc1ccc(NC(=O)c2sc3nc4c(cc3c2N)C(=O)CCC4)cc1Cl,102%
7,COc1ccc(-n2c(COc3ccc(F)cc3)n[nH]c2=S)cc1,101%
8,COc1ccccc1-[n+]1cc(-c2ccc(-c3ccccc3)cc2)n2c1CCCCC2,18.2%
9,Nc1cc(C(=O)O)cc(C(=O)O)c1,103%
10,CN(C)c1nc(-c2cccs2)n2nc(-c3ccco3)cc2n1,93.6%
11,O=C(Nc1cccc(-n2ccc3c(NC(=O)c4ccccc4)nccc32)c1)c1ccc(N2CCOCC2)c(C(F)(F)F)c1,11.9%
12,CNC(=O)c1c(NC(=O)c2ccc(C(C)C)cc2)sc2c1CCC(=O)C2,-63.7% (active)
13,CC(CN1CCN(CC(C)Nc2ccnc3cc(Cl)ccc23)CC1)Nc1ccnc2cc(Cl)ccc12 (configuration not stated),-82.4% (active)
14,Cc1c2c(cc3c1[nH]c1ccccc13)C=NCC2,92.8%
15,CC(C)c1ccc2c(c1)CCC1C2CCCC1(C)NCc1ccccc1 (configuration not stated),90%
16,CC1(C)OC2OC3C(CN)OC(c4ccccc4)OC3C2O1 (configuration not stated),106%
17,O=C1Nc2ccc(Br)cc2/C1=N/c1nc(-c2ccccc2)cs1,98.6%
18,CS(=O)(=O)c1ccc(C(=O)N/N=C/c2ccccc2Cl)cc1,101%
19,Cc1ccc(Nc2cccc3ccccc23)cc1,99.8%
20,CCCCc1nc(Cl)c(C2CC(c3ccc(S(N)(=O)=O)cc3)=NN2c2ccc(C#N)cc2)[nH]1 (configuration not stated),99.9%

row,SMILES,growth
1,O/N=C1\c2ccccc2-c2ccc(Br)cc21,97.8%
2,CCN(CC)CCCC(C)Nc1c(-c2ccccc2)cnc2cc(Cl)ccc12 (configuration not stated),83.2%
3,OC(COCc1ccccc1)COCc1ccccc1,110%
4,O=C(CC(=O)c1cccc(Cl)c1)c1cccc(Cl)c1,41.4%
5,O=C1CCCN1C1CCN2CCCc3cccc1c32 (configuration not stated),101%
6,CC(C)(C)[Si](C)(C)OC1[C@@H](CNC(N)=O)O[C@@H](n2cnc3c(NC(=O)Nc4ccccc4)ncnc32)[C@H]1O[Si](C)(C)C(C)(C)C (some centres not stated),68.1%
7,NC(CCC(=O)NC(CS)C(=O)NCC(=O)O)C(=O)O (configuration not stated),105%
8,C/C(=N\NC(=O)CSc1nc2ccccc2c(=O)n1CCc1ccc(S(N)(=O)=O)cc1)c1ccc(Br)cc1,83.1%
9,CC(C)CCSc1nc(Nc2ccccc2)c(C#N)c(-c2ccc(F)cc2)n1,52.7%
10,CCOC(=O)C1OC2(CCCC2)OC1C(=O)OCC (configuration not stated),114%
11,CS(=O)(=O)c1ccc(C(=O)N/N=C/c2ccccc2O)cc1,55.3%
12,O=C(NCCN1CCCC1)n1cc(-c2ccncc2)c(-c2cc(O)cc(Cl)c2)n1,77.9%
13,C[C@@H]1N=C(c2ccc3ccccc3c2)Nc2nc3ccccn3c2C1=O,37.2%
14,CNCCCn1c2c(c3ccc(Cl)cc3c1=O)C(=O)c1cc(OC)cnc1-2,29.1%
15,CC(=O)Oc1ccccc1C(=O)Nc1ncc([N+](=O)[O-])s1,39.5%
16,O=C1/C(=C/c2ccccc2)SC(=Nc2ccccc2)N1Nc1ccccc1,5.85% (active)
17,Oc1c(C(Nc2cccc3ccccc23)c2ccccc2)ccc2cccnc12 (configuration not stated),43.3%
18,COc1ccc(CC2c3cc(OC)c(OC)cc3CC[N+]2(C)CCC(=O)OCCCCCOC(=O)CC[N+]2(C)CCc3cc(OC)c(OC)cc3C2Cc2ccc(OC)c(OC)c2)cc1OC (configuration not stated),100%
19,CCn1c(Cc2ccccc2Nc2c(Cl)cccc2Cl)nnc1SCC(=O)Nc1ccccc1C(F)(F)F,106%
